From PubChem BioAssay AID1053197 (The Scripps Research Institute Molecular Screening Center, 2014)
Screen size: about 370,000 compounds; about 2,600 (0.7%) were called active. The sample as a whole holds a higher share of actives than the screen did. A number with no mark means an inactive call.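 The calls were made as follows: active = inhibition above a cutoff: mean of compounds within the control limits plus 3 SD of those (cut at about 17% in these data); inactive = the rest.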

Molecular target: Sialate O-acetylesterase (Homo sapiens) (UniProt Q9HAT2)
Sequence (Q9HAT2 whole entry, looked up): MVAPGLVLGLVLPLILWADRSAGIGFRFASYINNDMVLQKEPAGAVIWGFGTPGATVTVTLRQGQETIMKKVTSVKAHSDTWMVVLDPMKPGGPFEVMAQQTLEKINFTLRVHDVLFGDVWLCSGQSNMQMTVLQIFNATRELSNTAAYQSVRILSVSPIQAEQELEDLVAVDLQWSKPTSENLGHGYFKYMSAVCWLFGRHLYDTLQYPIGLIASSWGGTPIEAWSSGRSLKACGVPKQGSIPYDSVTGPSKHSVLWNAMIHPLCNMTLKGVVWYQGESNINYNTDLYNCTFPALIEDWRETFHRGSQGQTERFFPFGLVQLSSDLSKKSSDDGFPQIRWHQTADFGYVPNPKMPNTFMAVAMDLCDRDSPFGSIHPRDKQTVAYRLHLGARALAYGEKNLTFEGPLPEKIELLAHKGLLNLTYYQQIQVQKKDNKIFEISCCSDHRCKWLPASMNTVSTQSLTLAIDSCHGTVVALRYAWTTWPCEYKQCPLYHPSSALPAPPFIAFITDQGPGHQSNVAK
Test: blockers of sialate O-acetylesterase activity-probe labeling – biochemical, fluorescence polarization, FP-Rh probe, 1536-well HTS, primary screen (AID 1053197);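 also: 0% = plate median of compound wells and 100% = probe without SIAE protein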
Settings: SIAE FP-Rh probe binding, at 9.66 µM, active compounds read high

Going from `CN(C)Cc1cn(-c2ccc(-c3noc4c3C(=O)N(CC(=O)N3CCOCC3)CC4)cc2)nn1` to `COc1cccc(N2CCN(CC(=O)N(C)Cc3ccc(F)cc3)CC2)c1`, the inhibition rises from -2.28% to 1.64%.

First: Cc1nc(CNc2ncnc3ccc(-c4ccc5c(c4)OCO5)cc23)cs1
Second: O=C1CC(c2ccc3c(c2)OCO3)N=C2N(CC3CC3)C/C(=C/c3ccccc3)N12 (stereo not given)
The inhibition of the first is lower: -10.9% for the first, 6.68% for the second.

Compared with `O=C(Nc1ccccc1)N1CCN(Cc2nc3ccccc3c(=O)[nH]2)CC1`, `O=S(=O)(c1ccccc1)N1CCC(c2nc3ccccc3o2)CC1` is lower in inhibition: 12.6% for the first, 6.75% for the second.

Compared with `COc1ccc(Cn2cc(CN3[C@@H](CC(C)C)COc4cc(Br)ccc4S3(=O)=O)nn2)cc1`, `COc1ccc(-c2cc(-c3nnc(SCC(=O)Nc4cccc5ccccc45)n3N)[nH]n2)cc1` is higher in inhibition: 0.93% for the first, 1.67% for the second.

First: CN(C)S(=O)(=O)c1ccc(NC(=O)COC(=O)c2n[nH]c3ccccc23)cc1
Second: Cc1ccnc(NS(=O)(=O)c2ccc(NC(=O)c3ccc(S(=O)(=O)N(C)C)cc3)cc2)n1
The inhibition of the first is lower: -22.8% for the first, -1.59% for the second.

First: O=C(COC(=O)c1c(Cl)cccc1Cl)Nc1cccc(S(=O)(=O)NC2=NCCCCC2)c1
Second: Cc1ccc(S(=O)(=O)N2CCC(C(=O)OCC(=O)N(C)c3ccccc3)CC2)cc1C
The inhibition of the first is lower: -8.81% for the first, -1.79% for the second.

Compared with `C=CCN1C(=O)[C@@H](CC(=O)N2CCN(C(=O)OCC)CC2)[C@]2(C(=O)OCC)CCCCC/C=C/12`, `Cc1nc2ccc(S(=O)(=O)NC(C(=O)N3CCCCCC3)C(C)C)cc2s1` (stereo not given) is lower in inhibition: 2.29% for the first, -3.13% for the second.

Compared with `CCN(C(=O)COC(=O)c1cc(S(=O)(=O)N2CCc3ccccc32)ccc1OC)C1CCS(=O)(=O)C1` (stereo not given), `COc1ccc(C(=O)O)cc1S(=O)(=O)NC1CCN(Cc2ccccc2)CC1` is higher in inhibition: -1.8% for the first, 0.4% for the second.

Going from `CC(=O)Nc1nc2ncccn2c1-c1ccc(C(F)(F)F)cc1` to `Cc1cc(C)nc(NC(=S)N2CCN(c3ccc(C(F)(F)F)cn3)CC2)c1`, the inhibition falls from 4.66% to -2.17%.

Compared with `CC(=O)c1cc(-c2ccc3ccccc3c2)c(=O)n2c1CCC2`, `Cc1cccc(C(=O)N2CCC(c3nc4ccccc4s3)CC2)c1` is higher in inhibition: -1.29% for the first, 1.7% for the second.

Going from `COc1ccccc1/C=C/CN1CCC(CO)(Cc2ccccc2)CC1` to `CCC(NC(=O)C1C2C=CC3(CN(Cc4ccccc4)C(=O)C13)O2)c1ccccc1` (stereo not given), the inhibition rises from -3.81% to 0.07%.

First: O=S1(=O)c2c(cccc2N2CC[C@H](O)C2)O[C@@H]2CCN1C2
Second: O=C(CCl)NC1CCCCN(Cc2cccc(C(F)(F)F)c2)C1=O (stereo not given)
The inhibition of the first is higher: 6.21% for the first, 1.33% for the second.

Compared with `Cc1ccnc(NS(=O)(=O)c2ccc(NC(=O)c3oc4ccccc4c3C)cc2)n1`, `Cc1ccc(-n2c(SCC(=O)Nc3ccc(S(=O)(=O)Nc4nccs4)cc3)nnc2-c2ccncc2)cc1` is lower in inhibition: -5.42% for the first, -12.6% for the second.

Going from `CCCCCCN1CCS(=O)(=O)N(Cc2ccc(C(F)(F)F)cc2)C(C(=O)OC)C1` (stereo not given) to `CC(CCN1CCC(C(O)(c2ccccc2)c2ccccc2)CC1)Oc1ccc(C(F)(F)F)cc1` (stereo not given), the inhibition rises from -2.85% to 8.83%.

Going from `CC(=O)OC12CCCN(C1)/C(=C/c1ccncc1)C2` (stereo not given) to `Cc1ccc(C(=O)C2CCN(CC(=O)NCCC(C)C)CC2)cc1`, the inhibition rises from 0.93% to 4.25%.

Compared with `N#CC(C(N)=O)=C1CCC2(CC1)OCCCCO2`, `COC(=O)C[C@@H]1CC[C@@H]2[C@@H](COc3ccc(NC(=O)Nc4ccc(F)c(F)c4)cc3C(=O)N2C)O1` is lower in inhibition: -1.29% for the first, -2.22% for the second.

Compared with `Nn1c(SCC(=O)Nc2cccc3ccccc23)nnc1-c1cc(-c2ccc(F)cc2)n[nH]1`, `O=C(CSc1nnc(-c2ccccn2)n1-c1ccccc1)Nc1ccc2cn[nH]c2c1` is higher in inhibition: -0.5% for the first, 1.79% for the second.

Going from `CC(C)(C)NC(=O)C(c1cccnc1)N(C(=O)c1cnco1)c1ccc(C(C)(C)C)cc1` (stereo not given) to `CCOc1ccc(NC(=O)CSc2nc3ccccc3c(=O)n2Cc2cccs2)cc1`, the inhibition falls from 2.03% to 0.33%.

Going from `CCOC(=O)c1ccc(NNC(C)=O)c([N+](=O)[O-])c1` to `CCOc1cc(C(=O)O)ccc1OCCOc1ccccc1`, the inhibition falls from 3.08% to -4.46%.

First: O=C(CSc1nnc(COc2ccccc2)n1Cc1ccco1)c1ccc2ccccc2c1
Second: O=C(CSc1nc2ccccc2n1Cc1ccccc1Cl)N/N=C\c1c[nH]c2ccccc12
The inhibition of the first is higher: -7.8% for the first, -8.22% for the second.

Compared with `CCOc1ccc(/C=N/OCC(=O)NCc2cccs2)cc1`, `O=C(CSc1nc2ccccc2s1)NN=Cc1ccc(O)cc1O` is higher in inhibition: -7.11% for the first, 7.21% for the second.

First: CNCC(O)c1ccc(O)c(O)c1 (stereo not given)
Second: O=C1CC[C@@H](COc2ccc3[nH]cc(-c4ccccc4)c3c2-c2ccccc2)N1
The inhibition of the first is higher: 4.81% for the first, 3.06% for the second.

In the case of `CN1c2ccc(C=O)c3c(C=O)ccc(c23)N(C)C1(C)C`, the inhibition is reported as 21.9% (active).
For `NS(=O)(=O)c1ccc(NC(=O)COC(=O)c2c3c(nc4ccccc24)/C(=C\c2ccc4c(c2)OCO4)CCC3)cc1`, the inhibition was 43.9% (active).
For `CCN(C(=O)COC(=O)C1CCN(S(=O)(=O)c2ccc(C)c(C)c2)CC1)C1CCS(=O)(=O)C1` (stereo not given), the inhibition was 26.2% (active).
With `COc1ccccc1/C=C/C=N/NC(=O)CN1CCN(Cc2ccccc2)CC1` the inhibition was 17.3% (active).
With `Cc1ccnc(NS(=O)(=O)c2ccc(NC(=O)c3ccc(S(=O)(=O)N4CCOCC4)cc3)cc2)n1` the inhibition was 21% (active).
In the case of `Cc1nc2ccc(C(=O)N3CCSCC3)cc2s1`, the inhibition is reported as 80.7% (active).
`CC1(C)C/C(=C(/C#N)C(N)=O)CCO1` was tested, and the inhibition was 17.1% (active).
With `CCOc1ccccc1Nc1ccc(C(=O)O)cc1[N+](=O)[O-]` the inhibition was 17.1% (active).
`CCOc1ccc(NC(=O)C/C(C)=N/NC(=O)Cc2cccs2)cc1` was tested, and the inhibition was 21.6% (active).
In the case of `COCCOC(=O)c1sc(=S)n(CCOC)c1N`, the inhibition is reported as 35.8% (active).
In the case of `CCC(C)c1ccc(O)c(/C=N/O)c1` (stereo not given), the inhibition is reported as 23.1% (active).
